Records with an inconclusive call do not appear. Where a call stands in place of a potency, no number is given. The source made the active and inactive calls. The call rests on the fitted dose curve.
Tests used:
[1] = Cytotoxicity counterscreen for inhibitors of SARS-CoV-2 cell entry (AID 1645845); settings: outcome: dose series up to 57.1 µM unless noted; further: nearly all actives have a fitted effect of over 50% in size
How it was run: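 ATP-content luminescence (ATPLite 1step, 15 min RT) read after 48 h compound exposure of Expi293F cells stably expressing human ACE2; normalized to cells-only wells and media-only wells.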

[2] = Primary qHTS to identify inhibitors of SARS-CoV-2 cell entry (AID 1645846); settings: SARS-CoV-2 pseudovirus cell entry assay, luminescence; activity change, negative = inhibition: at 57.1 µM (top of the series) unless noted; further: nearly all actives have a fitted effect of over 45% in size
How it was run: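 HEK293-ACE2 (Expi293F, stable hACE2), 1500 cells/well, o/n 37C; cpd 23 nL pin, 1 h; MLV-PP w/ SARS-CoV-2-S (Wuhan-Hu-1, Δ19 C-term); 48 h 37C; Bright-Glo luminescence; normalized vs S-PP and bald PP.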
Potency means the concentration at half of the fitted maximal effect.

| SMILES | Potency [1] | Potency [2] | activity change, negative = inhibition [2] |
| --- | --- | --- | --- |
| Cc1cn(CCN2CCN(c3ccccc3-c3cc(C#N)cc(C(=O)NCCCN4CCCC4)c3)CC2)c2ccccc12 | 35.5 µM (active) | 17.8 µM (active) |  |
| COc1cccc2c1c(O)c(C(=O)N(C)c1ccc(C(F)(F)F)cc1)c(=O)n2C | inactive |  | -9.47% |
| O=C(CCNC(=O)c1ccc(OC(F)(F)F)cc1)N[C@@H]1CCCc2ccccc21 | inactive |  | 4.82% |
| COC(=O)N1CC2(CC2)C[C@H](C(=O)NO)[C@H]1C(=O)N1CCN(c2ccccc2)CC1 | inactive |  | -12.3% |
| Cc1c(-c2c(-c3ccc(F)o3)sc3ncnc(O[C@@H](Cc4ccccc4OCc4ccnn4CC(F)(F)F)C(=O)O)c23)ccc(OCCN2CCN(C)CC2)c1Cl | inactive |  | -7.93% |
| COC1=C2C[C@H](C)C[C@H](OC)[C@H](O)[C@@H](C)/C=C(/C)[C@H](OC(N)=O)[C@@H](OC)/C=C\C=C(\C)C(=O)NC(=CC1=O)C2=O | inactive | inactive |  |
| COc1ccc(Oc2cc(NCCC(F)(F)F)c3ncc(-c4ccc(C(=O)NC5CC5)c(C)c4)n3n2)c(F)c1F | inactive |  | -12.1% |
| N#C/C(=C(/N)Sc1ccc(N)cc1)c1ccccc1C(F)(F)F | inactive |  | -16.8% |
| Cc1cnc(NC(=O)c2cc(Oc3cnc(C(=O)N(C)C)nc3)c3cc(C)oc3c2)cn1 | inactive |  | -4.66% |
| O=C(O)CC1CCC(c2ccc(-c3ccc(Nc4ccc(C(F)(F)F)nc4)cn3)cc2)CC1 (centres undefined) | inactive |  | -24.6% |
| O=C(NOCCO)c1ccc2cncn2c1Nc1ccc(I)cc1F | inactive |  | -11.2% |
| Cc1ccc(NC(=O)c2ccc(CN3CC[C@H](N(C)C)C3)c(C(F)(F)F)c2)cc1Nc1nccc(-c2cncnc2)n1 | inactive |  | -12% [at 27.1 µM] |
| Nc1cc(COc2c(Cl)cc(C[C@H](N)C(=O)O)cc2Cl)c2oc(-c3ccccc3)nc2c1 | inactive |  | -18.9% |
| CO[C@H]1/C=C/O[C@@]2(C)Oc3c(C)c(O)c4c(O)c(c5c(c4c3C2=O)=NC2(CCN(CC(C)C)CC2)N=5)NC(=O)/C(C)=C/C=C/[C@H](C)[C@H](O)[C@@H](C)[C@@H](O)[C@@H](C)[C@H](OC(C)=O)[C@@H]1C | inactive | inactive |  |
| OCc1ccccc1O[C@@H]1O[C@H](CO)[C@@H](O)[C@H](O)[C@H]1O | inactive |  | -12.3% |
| C=C1/C(=C/C=C2\CCCC3(C)[C@@H]([C@H](C)/C=C/C=C/C(O)(CC)CC)CC[C@@H]23)C[C@@H](O)C[C@@H]1O (some centres undefined) | inactive | inactive |  |

| SMILES | Potency [1] | Potency [2] | activity change, negative = inhibition [2] |
| --- | --- | --- | --- |
| N#Cc1ccc(N(Cc2ccc(Br)cc2)n2cnnc2)cc1 | inactive |  | -18.8% |
| COc1cc2nc(-c3cc(F)ccc3O)nc(N[C@@H]3CNC[C@H]3C(C)(C)O)c2cc1OC | 3.98 µM (active) | 5.01 µM (active) |  |
| CC(C)(NS(=O)(=O)c1ccc2c(Cl)cnc(N=C(N)N)c2c1)C(=O)O | inactive |  | 0.398% |
| Nc1ncnc2c1C(=O)N(c1ccc(C3CCC(CC(=O)O)CC3)cc1)CCO2 (centres undefined) | inactive |  | -0.016% |
| O=C(N[C@H]1CCC[C@H](CO)C1)C1CCN(c2nc3cc(Cl)c(-c4ccc(Cl)cc4)cc3o2)CC1 | inactive |  | -9.89% |
| Cc1[nH]nc(C(F)(F)F)c1Cc1sc2c(c1C(=O)N1C[C@](C)(O)CO1)c(=O)n(C)c(=O)n2C(C)C | inactive |  | -25.9% |
| CCCCCCCCCCCCC[N+](C)(C)Cc1ccccc1 | 20 µM (active) | 20 µM (active) |  |
| COc1cc(-c2cn(C)c(=O)c3cnccc23)cc(OC)c1CN(C)C | inactive | inactive |  |
| O=C(c1c(F)ccc(NS(=O)(=O)N2CC[C@@H](F)C2)c1F)c1c[nH]c2ncc(-c3cnc(C4CC4)nc3)cc12 | inactive |  | -17.3% |
| O=C(CCCc1ccc2cccnc2n1)NCc1cc(-c2ccc(F)c(C(F)(F)F)c2)no1 | inactive |  | -12.5% |
| Nc1nccc(-c2c(-c3ccc(F)cc3)ncn2C2CCCCC2)n1 | inactive | inactive |  |
| O=C(NCC(=O)N1CCCC1)Nc1ccc2cnccc2c1 | inactive |  | -15.6% |
| COc1cc(C(=O)O)ccc1NC(=O)[C@@H]1N[C@@H](CC(C)(C)C)[C@](C#N)(c2ccc(Cl)cc2F)[C@H]1c1cccc(Cl)c1F | inactive |  | 1.92% |
| CC(C)(O)C1CCC(Nc2ccc3ncc(-c4cccc(C(F)(F)F)c4)n3n2)CC1 (centres undefined) | inactive |  | -18.1% |
| O=C(NCCCNC(=O)c1ccc[nH]c1=O)c1cc(-c2ccccc2)on1 | inactive | inactive |  |
| Cc1c[nH]c(/C=C2\C(=O)Nc3ccccc32)c1CCC(=O)O | inactive |  | -20.8% |
